{"source": "PubChem BioAssay (NCATS)", "key": {"[1]": {"target": "Guanine nucleotide-binding protein G(i) subunit alpha-1 (Homo sapiens) (UniProt P63096)", "sequence (P63096 whole entry, looked up)": "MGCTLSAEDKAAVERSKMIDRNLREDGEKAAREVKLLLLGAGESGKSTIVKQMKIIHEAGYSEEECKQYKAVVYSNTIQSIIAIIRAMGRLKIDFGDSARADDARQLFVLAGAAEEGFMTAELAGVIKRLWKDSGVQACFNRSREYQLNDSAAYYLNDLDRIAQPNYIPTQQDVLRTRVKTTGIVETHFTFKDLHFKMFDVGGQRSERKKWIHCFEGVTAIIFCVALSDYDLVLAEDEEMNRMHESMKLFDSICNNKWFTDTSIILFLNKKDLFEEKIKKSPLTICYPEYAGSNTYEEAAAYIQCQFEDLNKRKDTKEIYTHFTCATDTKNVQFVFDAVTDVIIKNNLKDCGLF", "assay": "qHTS Assay for Inhibitors of RGS12 GoLoco Motif Activity (Green Fluorophore) (AID 879);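 further: negative values mean loss of peptide binding seen as reduced polarization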", "details": "Galphai1/FITC-RGS12 GoLoco peptide, fluorescence polarization; series mostly up to 57.1 µM", "outline": "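A drop in FITC polarization marked displacement of the FITC-tagged RGS12 GoLoco peptide (10 nM) from Gαi1 (50 nM). Compounds were incubated 10 min at room temperature in Tris pH 7.5 buffer containing 150 mM NaCl, 0.1 mM GDP and 0.05% NP40; unlabeled peptide titration served as control.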"}, "[2]": {"target": "Cytochrome P450 2D6 (Homo sapiens) (UniProt P10635)", "sequence (P10635 whole entry, looked up)": "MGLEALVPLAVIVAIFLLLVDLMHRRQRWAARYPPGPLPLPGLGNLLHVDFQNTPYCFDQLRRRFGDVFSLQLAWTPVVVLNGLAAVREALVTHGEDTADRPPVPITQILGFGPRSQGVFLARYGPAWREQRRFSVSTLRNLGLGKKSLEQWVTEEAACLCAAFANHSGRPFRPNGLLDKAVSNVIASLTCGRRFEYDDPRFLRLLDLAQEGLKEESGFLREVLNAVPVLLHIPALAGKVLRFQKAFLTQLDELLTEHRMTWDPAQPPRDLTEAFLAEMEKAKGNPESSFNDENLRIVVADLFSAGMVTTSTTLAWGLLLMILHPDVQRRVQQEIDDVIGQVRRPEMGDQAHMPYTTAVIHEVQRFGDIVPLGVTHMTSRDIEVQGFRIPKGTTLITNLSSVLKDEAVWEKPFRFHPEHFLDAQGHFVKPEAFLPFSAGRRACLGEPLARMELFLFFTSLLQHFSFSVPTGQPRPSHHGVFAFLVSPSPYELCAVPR", "assay": "qHTS Assay for Inhibitors and Substrates of Cytochrome P450 2D6 (AID 891); further: nearly all actives have a fitted effect of over 60% in size; further: potency means the concentration at half of the fitted maximal effect", "details": "recombinant CYP2D6, luciferin-ME EGE luminescence; series mostly up to 57.1 µM", "outline": "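Luminescent read-out of luciferin formed by 5 nM human CYP2D6 demethylating 30 uM Luciferin-ME EGE (Km level) over 60 min at room temperature after NADPH regeneration addition. Data normalized to full inhibition by 1.43 uM quinidine.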"}, "[3]": {"target": "Cytochrome P450 3A4 (Homo sapiens) (UniProt P08684)", "sequence (P08684 whole entry, looked up)": "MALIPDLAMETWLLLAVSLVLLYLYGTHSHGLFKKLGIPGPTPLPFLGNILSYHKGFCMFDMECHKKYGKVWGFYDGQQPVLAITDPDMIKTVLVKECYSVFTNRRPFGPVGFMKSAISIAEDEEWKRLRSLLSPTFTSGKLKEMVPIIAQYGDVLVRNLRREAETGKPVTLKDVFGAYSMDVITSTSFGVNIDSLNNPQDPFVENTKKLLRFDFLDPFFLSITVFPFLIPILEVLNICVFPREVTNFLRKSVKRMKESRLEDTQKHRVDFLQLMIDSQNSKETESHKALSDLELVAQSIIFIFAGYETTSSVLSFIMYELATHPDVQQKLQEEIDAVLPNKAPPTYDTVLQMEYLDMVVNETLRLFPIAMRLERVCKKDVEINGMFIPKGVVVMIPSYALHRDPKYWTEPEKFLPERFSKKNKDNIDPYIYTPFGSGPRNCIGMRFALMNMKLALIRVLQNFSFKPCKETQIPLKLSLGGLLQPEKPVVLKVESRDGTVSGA", "assay": "qHTS Assay for Inhibitors and Substrates of Cytochrome P450 3A4 (AID 884); further: nearly all actives have a fitted effect of over 50% in size; further: potency means the concentration at half of the fitted maximal effect", "details": "recombinant CYP3A4, Luciferin-PPXE luminescence; series mostly up to 57.1 µM", "outline": "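Luminescent readout of luciferin produced by CYP3A4 (20 nM) dealkylation of Luciferin-PPXE, 25 uM (its KM). NADPH-driven reaction ran 60 min at RT after 10 min compound preincubation; data scaled to 57 uM ketoconazole as 100% inhibition.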"}, "[4]": {"target": "Cytochrome P450 3A4 (Homo sapiens) (UniProt P08684)", "assay": "qHTS Assay for Activators of Cytochrome P450 3A4 (AID 885); further: nearly all actives have a fitted effect of over 65% in size", "details": "recombinant CYP3A4, Luciferin-PPXE luminescence, 60 min; series mostly up to 57.1 µM", "outline": "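Luminescent readout of luciferin formed from 25 uM Luciferin-PPXE (KM level) by 20 nM CYP3A4 in 200 mM KPO4, with 60 min NADPH-driven reaction at room temperature after 10 min compound exposure. Ketoconazole (57 uM) defined 100% inhibition.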"}, "[5]": {"target": "Cytochrome P450 2C9 (Homo sapiens) (UniProt P11712)", "sequence (P11712 whole entry, looked up)": "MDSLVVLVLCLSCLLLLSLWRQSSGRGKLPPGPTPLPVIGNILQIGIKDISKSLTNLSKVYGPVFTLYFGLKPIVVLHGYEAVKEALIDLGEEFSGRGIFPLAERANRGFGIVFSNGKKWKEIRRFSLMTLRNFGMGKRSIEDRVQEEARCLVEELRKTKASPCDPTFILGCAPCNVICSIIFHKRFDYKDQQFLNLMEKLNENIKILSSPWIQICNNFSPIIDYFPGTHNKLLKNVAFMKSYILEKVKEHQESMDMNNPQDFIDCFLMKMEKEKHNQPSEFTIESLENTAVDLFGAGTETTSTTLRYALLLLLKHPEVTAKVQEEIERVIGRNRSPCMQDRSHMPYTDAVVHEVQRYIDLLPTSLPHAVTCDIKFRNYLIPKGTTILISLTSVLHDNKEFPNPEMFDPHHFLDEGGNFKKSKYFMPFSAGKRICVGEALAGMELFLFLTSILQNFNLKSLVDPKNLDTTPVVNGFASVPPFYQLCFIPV", "assay": "qHTS Assay for Inhibitors and Substrates of Cytochrome P450 2C9 (AID 883); further: nearly all actives have a fitted effect of over 60% in size; further: potency means the concentration at half of the fitted maximal effect", "details": "recombinant CYP2C9, luciferin-H luminescence, 60 min; series mostly up to 57.1 µM", "outline": "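Turnover of Luciferin-H (100uM, KM) by 10nM human CYP2C9 was measured over 60 min at 37C with NADPH regeneration; inhibitors and some substrates reduce luminescence. Data normalized to sulphaphenazole 57uM.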"}}, "note": "Results filed as inconclusive are left out. Where a call stands in place of a potency, no number is given. Active and inactive are the calls of the source. The call rests on the fitted dose curve; in most records, active means well fitted curve in the direction sought with a large enough effect; inconclusive means small, poorly fitted or top-dose-only effect, or another doubt; inactive means no such curve, though single readings can be large; an effect the other way counts as inactive or inconclusive.", "data": [{"smiles": "Fc1ccc(CN(C2=NCCN2)c2c(Cl)cccc2Cl)cc1", "values": [{"measurement": "Potency", "setting": "[1]", "value": "inactive"}, {"measurement": "Potency", "setting": "[2]", "value": "1.26 µM (active)"}]}, {"smiles": "c1ccc(C(NCCNC(c2ccccc2)c2ccccc2)c2ccccc2)cc1", "values": [{"measurement": "Potency", "setting": "[3]", "value": "inactive"}]}, {"smiles": "C=C(C)C1CC=C(C(=O)O)CC1", "note": "(stereo unspecified)", "values": [{"measurement": "Potency", "setting": "[3]", "value": "inactive"}]}, {"smiles": "NC1CONC1=O", "note": "(stereo unspecified)", "values": [{"measurement": "Potency", "setting": "[4]", "value": "inactive"}]}, {"smiles": "c1ccc(C2CN3CCSC3=N2)cc1", "note": "(stereo unspecified)", "values": [{"measurement": "Potency", "setting": "[3]", "value": "inactive"}]}, {"smiles": "COc1ccc2c(c1)c(CC(=O)O)c(C)n2C(=O)c1ccccc1", "values": [{"measurement": "Potency", "setting": "[1]", "value": "inactive"}, {"measurement": "Potency", "setting": "[2]", "value": "inactive"}]}, {"smiles": "O=C(N[C@@H](Cc1ccccc1)C(=O)CCl)OCc1ccccc1", "values": [{"measurement": "Potency", "setting": "[1]", "value": "inactive"}, {"measurement": "Potency", "setting": "[4]", "value": "inactive"}]}, {"smiles": "CCCCCCCCCCC(C)(C)C(=O)Nc1c(OC)cc(OC)cc1OC", "values": [{"measurement": "Potency", "setting": "[3]", "value": "7.94 µM (active)"}, {"measurement": "Potency", "setting": "[4]", "value": "inactive"}]}, {"smiles": "COc1ccccc1N1CCN(CCCCN2C(=O)c3ccccc3C2=O)CC1", "values": [{"measurement": "Potency", "setting": "[1]", "value": "inactive"}, {"measurement": "Potency", "setting": "[4]", "value": "inactive"}]}, {"smiles": "CN(C)CCCc1cc(C(=O)Nc2ccc(-c3ccncc3)cc2)ccc1O", "values": [{"measurement": "Potency", "setting": "[4]", "value": "inactive"}, {"measurement": "Potency", "setting": "[2]", "value": "5.01 µM (active)"}]}, {"smiles": "O=C1OC(=O)C2C3CCC(O3)C12", "note": "(stereo unspecified)", "values": [{"measurement": "Potency", "setting": "[3]", "value": "inactive"}]}, {"smiles": "NC[C@@H]1O[C@H](c2ccccc2)Cc2c1ccc(O)c2O", "values": [{"measurement": "Potency", "setting": "[5]", "value": "6.31 µM (active)"}]}, {"smiles": "NC1(C(=O)O)CCCCC1", "values": [{"measurement": "Potency", "setting": "[1]", "value": "inactive"}, {"measurement": "Potency", "setting": "[2]", "value": "inactive"}]}, {"smiles": "O=C(c1ccc2c(c1)OCCO2)N1CCCCC1", "values": [{"measurement": "Potency", "setting": "[5]", "value": "inactive"}, {"measurement": "Potency", "setting": "[2]", "value": "inactive"}]}, {"smiles": "COc1ccc2c(c1)c(CC(=O)O)c(C)n2Cc1ccc(Cl)cc1", "values": [{"measurement": "Potency", "setting": "[4]", "value": "inactive"}]}, {"smiles": "CSC(=N)N", "values": [{"measurement": "Potency", "setting": "[2]", "value": "0.0501 µM (active)"}]}, {"smiles": "N[C@H](C(=O)O)[C@H](O)C(=O)O", "values": [{"measurement": "Potency", "setting": "[1]", "value": "inactive"}, {"measurement": "Potency", "setting": "[4]", "value": "inactive"}]}, {"smiles": "CC1=C(/C=C/C(C)=C/C=C/C(C)=C\\C(=O)O)C(C)(C)CCC1", "values": [{"measurement": "Potency", "setting": "[3]", "value": "inactive"}]}, {"smiles": "Nc1ccc(N2C(=O)c3ccccc3C2=O)c(Cl)c1", "values": [{"measurement": "Potency", "setting": "[1]", "value": "inactive"}, {"measurement": "Potency", "setting": "[4]", "value": "inactive"}]}, {"smiles": "CCN(CC)CCCCCCCCOC(=O)c1cc(OC)c(OC)c(OC)c1", "values": [{"measurement": "Potency", "setting": "[1]", "value": "inactive"}, {"measurement": "Potency", "setting": "[4]", "value": "inactive"}]}]}
